# Measurements: ChEMBL document CHEMBL3988442, “University of Dundee, Small-Polar-MMV Screening Library” (2021)
# The campaign covered roughly 48,000 compounds. About 13,000 (27%) showed an effect of 50% or more. The list shows a part of the results.
# Test system: Wolbachia pipientis
# Test: Anti-Wolbachia Cell-Based Screen
# Format: functional
# Set-up: scale not given: in the data most compounds retested in dose-response had high values
# Settings: 5 µM
row,SMILES,Percent Effect
1,COc1ccc(N2CCCC3(C2)CN(c2cccnc2)CCO3)cc1.O=C(O)C(F)(F)F (stereo not drawn),0.9473%
2,Fc1ccc(CN2CCCN(Cc3cscn3)CC2)cc1,-1.277%
3,COCc1noc(CNc2nc(C3CCCC3)nc3c2CCNCC3)n1,-2.329%
4,CNc1ncc(CN(C)Cc2cc(O)c3cc(F)ccc3n2)cn1,-2.585%
5,Cc1nc(CN(Cc2cccnc2)Cc2ccsc2)c[nH]1,-3.654%
6,O=C(CN(Cc1cccs1)C1CCS(=O)(=O)C1)NC1CCCCC1 (stereo not drawn),14.98%
7,Cn1cnc2c1CCN(Cc1ccc(C(=O)N3CCCC3)cc1)C2,0.7019%
8,Cn1ccc(C(=O)N2CCC(Cc3cnc4[nH]ccc4c3)CC2)n1,-9.979%
9,CCCn1ccnc1CN1CCc2[nH]cnc2C1Cc1ccccc1 (stereo not drawn),-1.947%
10,COCCOC[C@]1(CNCc2ccc(OC)cc2)C[C@@H](O)[C@@H](O)C1.Cl,6.755%
11,CN(Cc1cccnc1)C[C@H]1OC[C@@H]2CCN(c3ncccn3)C[C@@H]21,-26.32%
12,CN(C)C(=O)CN1C[C@@H]2CC[C@H](C1)N(Cc1ccc3nsnc3c1)C2,10.45%
13,CC(C)S(=O)(=O)NCc1cccnc1Oc1ccc(F)cc1F,-8.317%
14,CC(C)CN1CC(c2nc(-c3ccsc3)c[nH]2)CC1=O (stereo not drawn),-7.374%
15,Cc1cncc(C(=O)N2CCNCC2C(=O)NCc2ccncc2)c1 (stereo not drawn),-0.08971%
16,CCc1ncc(C(=O)NCCNc2ccncc2)s1,82.39%
17,COCC1N(C(=O)c2ccc3c(c2)OCCCO3)[C@H]2CC[C@]1(O)CC2 (stereo partly drawn),106.3%
18,Cc1ccsc1C(=O)N1CCCC(c2[nH]ncc2S(C)(=O)=O)C1 (stereo not drawn),116.3%
19,COc1cc(C(=O)NCCS(=O)(=O)N(C)C)c2ccccc2n1,5.496%
20,CCc1nnc(N[C@H](C)c2cccc(OC)c2)o1,-47.91%
21,CC1CCCN(Cc2csc(-c3ncccn3)n2)CC1 (stereo not drawn),3.521%
22,CCNc1cc2c(nn1)CCN(C(=O)CC1CCCCC1)C2,-4.667%

row,SMILES,Percent Effect
1,Cc1cc(N2CCC(Cc3cnccn3)C2)ncn1 (stereo not drawn),100.8%
2,CC(C)C(Sc1ccccc1)C(=O)N(C)Cc1nnc2n1CCC2 (stereo not drawn),14.25%
3,Clc1ccc2[nH]c3c(c2c1)CCCC3c1nn[nH]n1 (stereo not drawn),91.29%
4,O=C(CCc1ccsc1)N1CCCC(n2cncn2)C1 (stereo not drawn),119.5%
5,CCN(CC(C)C#N)C(=O)CSc1ccc(C(F)(F)F)cn1 (stereo not drawn),-16%
6,Cc1nc(C2CCCN2Cc2cc(Cl)c3c(c2)OCCO3)no1 (stereo not drawn),-1.319%
7,CC(=O)c1ccc(S(=O)(=O)N2CCOC(Cn3ccnc3)C2)cc1 (stereo not drawn),80.08%
8,O=C(CCc1nccs1)N1CCN(c2ccc(Br)cn2)CC1,15.4%
9,CCC(C)(C)NC(=O)Nc1nnc(-c2ccccn2)s1,-10.26%
10,COc1cccc(NC(=O)NCC(C)(O)CCSC)c1OC (stereo not drawn),-0.9088%
11,Cc1ncc(C)c(N2CCC(Cc3ccc(Cl)cc3)(C(=O)O)CC2)n1,-13.5%
12,COCC1CC2(CCN(Cc3ccoc3)CC2)CN1Cc1ccccn1 (stereo not drawn),97.98%
13,CNS(=O)(=O)c1ccc(CN2CCN(Cc3ncccc3C)CC2)cc1,2.71%
14,CS(=O)(=O)N1CCC(C(=O)Nc2nnc(C(F)(F)F)[nH]2)CC1,11.43%
15,COCC1CN(C(=O)COc2ccccc2C)Cc2ncn(C)c21.O=C(O)C(F)(F)F (stereo not drawn),-9.212%
16,Cc1c(C(=O)N2CCCN(S(C)(=O)=O)CC2)cnn1C,116.6%
17,COc1cc(C)sc1C(=O)N1CC(c2cccnc2)C1,-11.08%
18,Cc1cccc(CN2Cc3[nH]nc(COCC4CC4)c3C2)n1.O=C(O)C(F)(F)F,-6.126%
19,N#Cc1ccccc1OCCN1CCC(C(=O)N2CCOCC2)CC1,-3.937%
20,Cc1ccc(CN2Cc3ccnn3CC(C(=O)NCC3CC3)C2)o1.O=C(O)C(F)(F)F.O=C(O)C(F)(F)F (stereo not drawn),99%
21,Cc1nc(C)n(CC2CN(Cc3cc(C#N)ccc3F)CCO2)n1 (stereo not drawn),105.5%
22,Cc1ncsc1CN1CC[C@H]2OCC[C@@]2(C(=O)NC(C)C)C1.O=C(O)C(F)(F)F,3.331%

row,SMILES,Percent Effect
1,O=C1NCCO[C@H]2CN(C(=O)CCc3ccc(Cl)cc3)CC[C@@H]12,1.273%
2,CCC[C@@H]1CN(C(=O)c2conc2-c2ccccc2)C[C@H]1N(C)C,-6.905%
3,O=S1(=O)COCCN1Cc1cccc(Cl)c1,-18.09%
4,Cc1nc(N2CCCC(C)C2)nc2cc(S(C)(=O)=O)ccc12 (stereo not drawn),-6.696%
5,Cn1cccc1CN1CCc2ncnc(-c3cccnc3)c2CC1,88.44%
6,Cc1ccsc1C(=O)N1CC2CC1(C(=O)NCc1ccco1)C2,-21.25%
7,Cc1cccnc1NCCNc1cc(C(C)C)nc2ccnn12,101.8%
8,O=C1CC(c2cccs2)Cc2[nH]c(=O)ccc21 (stereo not drawn),3.972%
9,CN(C)C(=O)C1CCC2(CCN(Cc3cnn(C)c3)CC2)C1.O=C(O)C(F)(F)F (stereo not drawn),-4.25%
10,CCCS(=O)(=O)N1CCC2(CC(=O)N(c3cnn(C)c3)C2)C1 (stereo not drawn),9.344%
11,CN(C)C[C@@H]1OC[C@H]2CN(Cc3ccoc3)CC[C@H]21.O=C(O)C(F)(F)F.O=C(O)C(F)(F)F,10.46%
12,COCCN1CCCC1c1nccnc1Nc1ncc(C)s1 (stereo not drawn),100%
13,O=C(O)C1(Cc2ccccc2Cl)CCN(c2ncccn2)CC1,4.771%
14,CC(=O)N1CC[C@@H](N2CCN(C)CC2)[C@@H]1Cc1ccccc1,-7.108%
15,O=C(O)C(F)(F)F.O=C(O)C(F)(F)F.c1ccc(CN2CCc3ncnc(C4CCOC4)c3CC2)nc1 (stereo not drawn),3.596%
16,CS(=O)(=O)N1CCO[C@@H]2CN(Cc3ccc(F)cc3)C[C@@H]2C1,-1.129%
17,CCCOc1ccc(CN)c(OC(F)F)c1,2.024%
18,CCCc1nnc(N2CCCC(c3nnc(Cn4ccnc4)n3C)C2)s1 (stereo not drawn),0.1518%
19,COCCN1CCC(NCc2c(C(C)C)nn(C)c2N(C)C)CC1,-4.673%
20,CCOC(=O)[C@]12CCCN(Cc3cccs3)C[C@H]1CN(C(C)=O)C2.O=C(O)C(F)(F)F,93.24%
21,Cc1ccc(N2CCC3(CCN(C(N)=O)CC3)CC2)nn1,5.421%
22,CCC(=O)N1CCC(c2ncncc2C)CC1,105.8%

row,SMILES,Percent Effect
1,CC(=O)N(Cc1ncc(C(C)C)o1)C1CCN(CCn2cccn2)C1 (stereo not drawn),8.925%
2,CC(C)(C)c1c[nH]c([C@@H]2COCCN2C2CCCCC2)n1,-16.61%
3,COc1ccc(CN2CCCC2)cc1Oc1cccc(C#N)n1,4.454%
4,COc1ncccc1C(=O)N1CCc2c(ncnc2N2CCOCC2)C1,105%
5,CS(=O)(=O)N1CCN(c2ccc(Nc3ccccn3)nn2)CC1,2.595%
6,CCC(C)(NC(=O)CCN1CCOC1=O)C(=O)OC (stereo not drawn),-2.045%
7,CC(C)OCc1nn(CC2CC2)c2c1CN(Cc1ccco1)CC2.O=C(O)C(F)(F)F,3.908%
8,CC(CO)(NC(=O)Nc1nnc(C(F)F)s1)C1CC1 (stereo not drawn),-2.731%
9,COCCN1C[C@@H](C)[C@@]2(COCCN(C(=O)c3cccc(C)n3)C2)C1.O=C(O)C(F)(F)F.O=C(O)C(F)(F)F,-4.007%
10,CCN(CC)S(=O)(=O)N(C)Cc1ccc2c(c1)OCCO2,104.5%
11,COc1ccc(CNC(=O)CN2CCc3ccccc32)cc1,5.049%
12,N#Cc1ccc(OC2CCN(C(=O)Cc3cccs3)CC2)nc1,12.26%
13,CCc1nc(-c2noc3ccc(C(=O)N(C)CCOC)cc23)co1,2.681%
14,O=C(CNc1cccc(S(=O)(=O)C(F)F)c1)NCc1ccco1,4.728%
15,Cc1nc(C)n(Cc2cccc(NC3CCN(C)C3=O)c2)n1 (stereo not drawn),-8.315%
16,CN1CCC(N(C)C(=O)c2cnn(-c3ccccc3Br)c2N)CC1,112.2%
17,O=C(O)C(F)(F)F.O=C(O)C(F)(F)F.O=C(c1ccncc1)N1CCCn2c(CN3CCCC3)nnc2C1,-6.384%
18,COc1cccc(S(=O)(=O)NC(=O)COC2CCCC2)c1,0.104%
19,CO[C@@H]1CCN(c2ncc(F)cn2)[C@H]1Cc1cnn(C)c1,112%
20,CC(C)(C)CC(=O)NCC1CCCS1 (stereo not drawn),-1.096%
21,CC(c1ccc(Cl)cc1)N1CCN(CCNS(C)(=O)=O)CC1 (stereo not drawn),-1.965%
22,COc1cnc(C2(O)CCN(C(=O)c3ccco3)CC2)c(OC)n1,113.8%

row,SMILES,Percent Effect
1,Cc1cnccc1N1CCCN(C(=O)CCn2ccnc2C)CC1,-14.43%
2,CNc1ccc(CC2CCCN(C(=O)c3cccc(C)n3)C2)nn1 (stereo not drawn),125.2%
3,CC(C)N1CCCn2c(nc(CNC(=O)c3nccn3C)cc2=O)C1.O=C(O)C(F)(F)F.O=C(O)C(F)(F)F,-1.312%
4,COC(=O)c1cc2c(=O)[nH]c(=O)n(CCc3ccccc3)c2nc1C,-9.313%
5,CC(C)c1nc(-c2cc(C(=O)N3CCN(C)CC3)c3ccccn23)cs1.O=C(O)C(F)(F)F,-39.55%
6,Cn1cnnc1C1CCCN(C(=O)c2cc(C3CC3)on2)C1 (stereo not drawn),107.9%
7,Cc1ccc(F)cc1S(=O)(=O)Nc1cnc(N2CCCC2)nc1,3.743%
8,Cc1nccc([C@H]2C[C@@H]3CCN(S(=O)(=O)N(C)C)C[C@H]3O2)n1,-8.198%
9,COc1ccc2c(c1)OCC(CNC(=O)c1ccncc1)C2 (stereo not drawn),2.151%
10,CC(C)c1nnc(CNc2nc(-c3cccnc3)nc3c2CCC3)n1C,6.162%
11,Cc1cc(C)c(CNC(=O)N2CCCC2c2cccn2C)c(=O)[nH]1 (stereo not drawn),1.985%
12,Cn1nccc1-c1ncc2c(c1C(=O)O)CCN(Cc1ccncc1)C2.O=C(O)C(F)(F)F.O=C(O)C(F)(F)F,-6.643%
13,CNC(=O)Cc1noc(Cc2cccc(Cl)c2)n1,10.38%
14,COCC(=O)N1CCCC1c1cccc(Cc2ccccc2F)n1 (stereo not drawn),111%
15,Cc1ccsc1CN1CC[C@H]2O[C@H](C(=O)N3CCCO3)CC[C@H]21,-0.787%
16,Cc1ccc(C)c(CSc2nnc(C(N)C(C)C)o2)c1.Cl (stereo not drawn),129.6%
17,O=C(NC[C@]1(O)CCN(Cc2ccccc2F)C[C@H]1O)c1c[nH]cn1,105%
18,Cc1ccc(CC(=O)Nc2ccc(CS(C)(=O)=O)c(F)c2)cc1,-3.383%
19,COCc1nn(Cc2ccc(Br)s2)c(=O)o1,93.51%
20,COCCN1C[C@@H](C(=O)O)[C@H](c2ccccc2C)C1,-9.465%
